Assay outcomes as filed in PubChem.
KB-3-1 tox = qHTS assay for MDR1-selective chemotherapeutics: Primary screen using the parental adenocarcinoma cell KB-3-1. KB-3-1 viability, CellTiter-Glo ATP luminescence, 72 h. Potency, µM (doses to about 46.1 µM), usual class: cytotoxic. hit rate 1.4% among 400,000. AID 1347075, 2019; further: on the % scale 0 is the no-effect control and ±100 the full control effect; nearly all actives have a fitted effect of over 60% in size
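Using CellTiter-Glo luminescence, growth of non-resistant KB-3-1 adenocarcinoma cells is assessed 72 h after pin-tool compound addition at 37 °C. Normalized responses across the concentration series yield fitted curves.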
HT1080NT lethal = qHTS for induction of synthetic lethality in tumor cells producing 2HG: qHTS for the HT-1080-NT fibrosarcoma cell line. HT-1080-NT fibrosarcoma viability, CellTiter-Glo ATP luminescence, 48 h. Potency, µM (top dose mostly 46.1 µM), inactives show at the top dose activity, negative = less viability, most hits filed as cytotoxic. hit rate 1.6% among 360,000;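 further: NT is the 2HG producing partner of a matched IDH1 knockdown line; 0% = DMSO-treated cells and -100% = media-only wells without cells; nearly all actives have a fitted effect of over 55% in size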
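Luminescent CellTiter-Glo readout after 48 hours of compound exposure at 37 degrees C defined viability of HT-1080-NT cells. Activity was normalized to DMSO wells and cell-free media wells; concentration-response curves were fitted and assigned curve classes.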
MCF10A rerep = A quantitative high throughput screen for small molecules that induce DNA re-replication in MCF 10a normal breast cells | MCF 10A DNA re-replication, Hoechst nuclear intensity, 48 h | Potency, µM (highest dose often 46.1 µM), for the others: at the top dose activity, positive = re-replication, actives largely listed as activators | hit rate 2.9% among 350,000; further: % of control where 0% means no effect; nearly all actives have a fitted effect of over 50% in size
SW480 rerep = A quantitative high throughput screen for small molecules that induce DNA re-replication in SW480 colon adenocarcinoma cells | Potency, µM (top dose mostly 46.1 µM), for the others: top-dose re-replication activation, actives largely listed as activators | SW480 DNA re-replication, Hoechst DNA content imaging, 48 h | hit rate 1.8% among 340,000; further: % of control where 0% means no effect; nearly all actives have a fitted effect of over 55% in size
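Treated cells incubate 48 hr (37 C, 5% CO2), are stained 40 min with Hoechst, and nuclear fluorescence is enumerated; a rise in nuclei with high DNA signal marks re-replication.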
HT1080 IDH1KD tx = qHTS for induction of synthetic lethality in tumor cells producing 2HG: qHTS for the HT-1080-IDH1KD cell line | HT-1080 IDH1 knockdown viability, ATP luminescence, 48 h | hit rate 2% among 360,000 | Potency, µM (highest dose often 46.1 µM), without a hit: at the highest dose activity, negative = toxicity, hits mostly cytotoxic;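 further: 0% = DMSO wells and -100% = cell-free medium wells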
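In this qHTS, HT-1080 cells depleted of IDH1 are exposed for 48 h at 37 °C to compound titrations. Toxicity is scored from CellTiter-Glo luminescence, with DMSO as full viability and medium alone as none.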
KB-V1 cytotox = qHTS assay for MDR1-selective chemotherapeutics: Primary screen using the drug-selected MDR subline cells KB-V1; KB-V1 MDR cells viability, CellTiter-Glo, 72 h; Potency, µM (titrated, usually from 46.1 µM), actives largely listed as cytotoxic; hit rate 3.4% among 400,000; AID 1347076, 2019; further: on the % scale 0 is the no-effect control and ±100 the full control effect; nearly all actives have a fitted effect of over 60% in size
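qHTS viability screen in drug-selected KB-V1 MDR cells: 72 h compound treatment at 37 degrees C, ATP luminescence end point.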
Numbers without * were called inactive; i = inactive; ? = inconclusive; nt = no result shown; [ ] = remark or other dose. Most compounds without a hit are left out; they make up all but 8% or so of the library. The call rests on the fitted dose curve; in most records, active means well fitted curve in the direction sought with a large enough effect; inconclusive means small, poorly fitted or top-dose-only effect, or another doubt; inactive means no such curve, though single readings can be large; an effect the other way counts as inactive or inconclusive. Potency means the concentration at half of the fitted maximal effect.

SMILES	KB-3-1 tox	HT1080NT lethal	MCF10A rerep	SW480 rerep	HT1080 IDH1KD tx	KB-V1 cytotox
Cc1ccc(N2/C(=N/c3nc(C)cc(C)n3)NC(=O)CC2C(=O)O)cc1 (stereo not drawn)	i	0%	18µM*	14%	-4%	i
CCn1nccc1C(=O)Nc1ccc(C)c(C)c1	i	-21%	6%	14%	-12%	i
CCOCCn1c(SCC)nc2c1c(=O)[nH]c(=O)n2C	i	-4%	0%	-7%	-3%	i
COc1cccc(CNC(=O)CN2C(=O)CSc3ccc(S(=O)(=O)N(C)C)cc32)c1	i	nt	nt	nt	nt	i
Cc1oc2ccc(OCC(N)=O)cc2c1C(=O)OC(C)C	23µM*	-17%	0%	8%	-27%	?
C[C@@H]1CN([C@@H](C)CO)C(=O)c2cc(NS(=O)(=O)c3ccc(F)cc3)ccc2O[C@@H](C)CCCCO[C@H]1CN(C)C(=O)NC1CCCCC1	?	-7%	nt	nt	-5%	i
O=S(=O)(NC1CC1)c1ccc(S(=O)(=O)N2CCCC3(CCCCC3)C2)cc1	i	7%	15µM*	?	-5%	i
COc1cc(C2CC(=O)c3cnc(N4CCN(Cc5ccccc5)CC4)nc3C2)cc(OC)c1OC (stereo not drawn)	5.8µM*	-11%	13µM*	2.9µM*	-3%	?
O=c1c2cnn(-c3ccccc3)c2nc(-c2ccco2)n1-c1ccccc1	15µM*	-24%	?	-1%	-20%	5.2µM*
COc1ccc2c(c1)-c1c(ssc1=S)C(C)(C)N2S(=O)(=O)c1ccc(C)cc1	?	?	5.2µM*	7.3µM*	6.5µM*	5.8µM*
CC(C(=O)N(C)C1CCS(=O)(=O)C1)N1C(=O)/C(=C/c2ccc(F)cc2)SC1=S (stereo not drawn)	i	-9%	21%	?	-21%	i
CN(C)CCCN(C(=O)c1ccc(S(=O)(=O)N2CCc3ccccc3C2)cc1)c1nc2c(F)cc(F)cc2s1	i	-23%	15%	3.7µM*	-8%	i
CCOC(CNC(=O)c1ccc(N2CCc3ccccc32)c([N+](=O)[O-])c1)OCC	?	-1%	17%	-30%	-1%	2.6µM*
COc1ccc(NC2=NC3(CCCCC3)N=C(N)N2)cc1	i	11%	0%	-2%[9.22 µM]	8%	i
N#Cc1ccccc1/C=C/C(=O)N1CCOCC1	i	20%	-1%	2%	28%	i
C=CCNC(=O)c1ccccc1NS(=O)(=O)c1ccccc1	i	8%	0%	0%	9%	i
COC(=O)c1ccc(-c2sc3nc(N4CCOCC4)c4c(c3c2N)CC(C)(C)OC4)o1	i	3%	?	0.71µM*	-14%	i
CN(C)CCNC(=O)c1cccc(-c2cnc3c(NC=O)cc(-c4ccccc4F)cn23)c1	i	?	nt	nt	?	i
N#C/C(=C(/O)COC(=O)c1ccc(O)cc1)c1nc2ccccc2[nH]1	i	-12%	6%	7%	-16%	i
COc1ccc(C(=O)N2c3ccccc3C=CC2C#N)cc1 (stereo not drawn)	i	-28%	?	?	-20%	i
O=C(O)c1ccc(/C=C/c2nc3ccccc3c(=O)[nH]2)cc1	i	-3%	7%	?	-1%	i
COCC(C)NC(=O)CCS(=O)(=O)c1nc(-c2ccc(OC)cc2)cc(C(F)(F)F)n1 (stereo not drawn)	i	?	3.7µM*	9%	23µM*	i
CCOC(=O)[C@]12CCCC=C1N(Cc1ccc3c(c1)OCO3)C(=O)[C@H](CC(=O)NCCc1ccccc1OC)C2	?	?	nt	nt	-28%	23µM*
CCOc1ccc(CCN2C(=S)N([C@@H](Cc3ccc(O)cc3)CN3CCC[C@@H]3CN3C(=S)NC[C@@H]3Cc3ccc(O)cc3)C[C@@H]2Cc2ccc(O)cc2)cc1	?	26µM*	nt	nt	21µM*	i
CCOC(=O)c1cccc(N2C(N)=NC(N)=NC2(C)C)c1	?	?	7%	-2%	?	?
SMILES	KB-3-1 tox	HT1080NT lethal	MCF10A rerep	SW480 rerep	HT1080 IDH1KD tx	KB-V1 cytotox
CCOC(=O)c1csc(NC(=O)COc2ccc(Cl)cc2Cl)n1	i	0%	15%	-9%	-2%	23µM*
COc1cccc(Cn2nc3c4cc(F)ccc4n(Cc4ccc(F)cc4)cc-3c2=O)c1	i	9%	?	-121%	2%	i
CCn1c(CNC(=O)COC)nc2ccccc21	i	0%	-2%	-6%	2%	i
COc1ccc2c(c1)CCC1=C2NC(=S)NC1c1ccc(N(C)C)cc1 (stereo not drawn)	?	1%	21µM*	12%	-24%	?
Cc1ccc(C(=O)O/N=C/c2c(N3CCOCC3)n(C)c3ccccc23)cc1	?	4µM*	?	?	3.5µM*	?
CC1(C)Cc2c(c(N3CCCC3)nc3sc(C(=O)Nc4ccccc4)c(N)c23)CO1	i	-13%	2.9µM*	?	-3%	i
O=C(N/N=C/c1ccccc1O)c1cccc2ccccc12	i	?	-9%	?	9.2µM*	?
CCCC/C=C1/CCC(CN(C)C)C1=O (stereo not drawn)	?	5%	5.8µM*	?	-27%	?
CC(=O)c1cccc(NS(=O)(=O)c2c(C)n[nH]c2C)c1	i	16%	0%	4%	11%	i
CCOC(=O)c1sc2nc(-c3ccco3)c3c(c2c1N)CC(C)(C)OC3	i	0%	23µM*	125%	-11%	12µM*
COc1cccc(CNC(=O)COC(=O)c2nn(C)c(=O)c3ccccc23)c1	i	8%	-2%	-8%	2%	i
CC(=O)N1Cc2cc(C(=O)NCC(F)(F)F)nc(-c3cccc(-c4cccnc4)c3)c2[C@H]1CCO	i	-4%	nt	nt	16%	i
O=C(Oc1ccccc1/C=C\C(=O)c1cc2ccccc2o1)c1cccc(F)c1	i	?	18µM*	?	-29%	?
Cc1cccc(S(=O)(=O)C(C#N)c2nc3ccccc3nc2N2CCCC2)c1 (stereo not drawn)	i	1%	?	1%	-2%	i
Cc1ccc(C(C(=O)NC2CCCC2)N(C(=O)CCC(=O)Nc2cc(C)on2)c2ccccc2)cc1 (stereo not drawn)	i	8%	0%	-1%	18%	i
CC(Oc1cc2oc(=O)c3c(c2cc1Cl)CCC3)C(=O)NCCCN1CCOCC1 (stereo not drawn)	i	7%	3%	-5%	8%	i
